Shown are actives, neighbours in structure and some others; about 2.4% of the full set was active somewhere.
CHO-K1 Ca ag: nonselective activator or artifact in parental CHO-K1 cells; Fluo-8 calcium fluorescence; scaled to maximal ATP response, vehicle zero; activation, % at 3 µM; 0.48% of 360,000 active; in the data active means activation above about 15%;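 further: untransfected CHO-K1 host cells lacking M1 receptor as counterscreen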
M1 antag: antagonists of human M1 muscarinic receptor. P11229. CHO-K1 hM1, Fluo-8 calcium fluorescence, ACh EC80 antagonist. inhibition, % at 3 µM. 1.3% of 360,000 active;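 active means percent inhibition above its own plate's cutoff, namely the mean of that plate's compound wells plus 3 SD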;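 further: peak over basal fluorescence ratio during 140 s after agonist addition; 0% = ACh EC80 plus DMSO and 100% = DMSO alone without agonist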
Target sequence (P11229 whole entry, looked up): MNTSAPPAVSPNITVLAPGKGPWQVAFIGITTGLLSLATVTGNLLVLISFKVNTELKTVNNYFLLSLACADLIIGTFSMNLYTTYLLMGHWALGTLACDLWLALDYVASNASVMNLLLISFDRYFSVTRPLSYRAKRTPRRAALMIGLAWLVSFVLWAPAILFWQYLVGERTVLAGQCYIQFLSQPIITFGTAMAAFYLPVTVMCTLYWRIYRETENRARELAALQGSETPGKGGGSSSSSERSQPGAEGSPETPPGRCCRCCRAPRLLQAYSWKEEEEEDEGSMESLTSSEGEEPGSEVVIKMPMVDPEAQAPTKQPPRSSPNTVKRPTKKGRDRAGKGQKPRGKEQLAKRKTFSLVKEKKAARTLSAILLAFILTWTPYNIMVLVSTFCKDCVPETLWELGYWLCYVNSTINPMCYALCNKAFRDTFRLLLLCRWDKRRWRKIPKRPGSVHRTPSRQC
M1 PAM parental: M1 PAM counterscreen hit in parental CHO-K1 cells. 0.02% of 360,000 active. ATP EC20, Fluo-8 calcium fluorescence; 0% at ATP EC20, 100% at ATP max. activation, % at 3 µM;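 active means activation above the run cutoff, the mean activation of all test compounds plus 3 SD, cut at about 40% in these data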;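 further: peak over basal fluorescence ratio in a 140 s read after ATP addition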
CHO-K1 Ca antag: M1 antagonist counterscreen hit in parental CHO-K1 cells; ATP-induced calcium, Fluo-8 fluorescence; inhibition, % at 3 µM; 0.6% of 360,000 active; AID 602250;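 active means inhibition above a per-plate cutoff, the plate's mean sample inhibition plus 3 SD, cut at about 24% in these data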;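 further: 0% = DMSO plus EC80 ATP and 100% = DMSO alone without ATP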
CHRM1 agonist: human M1 muscarinic receptor agonism; CHO-K1 hM1, Fluo-8 calcium fluorescence, agonist mode; 0% DMSO, 100% acetylcholine EC100; P11229; activation, % at 3 µM; 0.33% of 360,000 active;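 active means activation above the run's mean compound activation plus 3 SD, cut at about 16% in these data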;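 further: peak over basal fluorescence ratio within a 140 s kinetic read after compound addition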
CHRM1 PAM: potentiates human M1 receptor response to acetylcholine; P11229; CHO-K1 hM1, Fluo-8 calcium fluorescence, ACh EC20; 0% = ACh EC20, 100% = maximal ACh; activation, % at 3 µM; 0.088% of 360,000 active; AID 588819; in the data active means activation above about 19%, passing the limit was not always enough
An asterisk follows results filed as active.

Screening S=C(Nc1ccc(Oc2ccccc2)cc1)NC1CCCCCC1 returned CHO-K1 Ca ag 6, M1 antag 29*, M1 PAM parental 6, CHO-K1 Ca antag 6, CHRM1 agonist -5 and CHRM1 PAM -24.
For Cc1ccc(S(=O)(=O)/N=C2/NC(=O)/C(=C/c3cc([N+](=O)[O-])ccc3O)S2)cc1 the results were CHO-K1 Ca ag 20*, M1 antag 29, M1 PAM parental -21, CHO-K1 Ca antag 15, CHRM1 agonist 32* and CHRM1 PAM -15.
Screening Cc1ccc(NC(=O)CN(C)C(=O)COC(=O)c2nc3nccc(C)n3n2)cc1 returned CHO-K1 Ca ag 0, M1 antag 2, M1 PAM parental -13, CHO-K1 Ca antag 3, CHRM1 agonist -3 and CHRM1 PAM 3.
For CCCCNC(=O)Cc1coc2ccc3ccccc3c12 the results were CHO-K1 Ca ag 0, M1 antag 1, M1 PAM parental -4, CHO-K1 Ca antag 27*, CHRM1 agonist -1 and CHRM1 PAM 10.
Screening CCN1CCCC1CNC(=O)C(=O)NC (stereo not drawn) returned CHO-K1 Ca ag 0, M1 antag -2, M1 PAM parental 2, CHO-K1 Ca antag -12, CHRM1 agonist -4 and CHRM1 PAM 2.
For O=C(NCC1CCCO1)c1ccccc1OCc1ccc(F)cc1 (stereo not drawn) the results were CHO-K1 Ca ag 23*, M1 antag -8, M1 PAM parental -2, CHO-K1 Ca antag 10, CHRM1 agonist -2 and CHRM1 PAM 8.
`CCOc1ccc(CCN2C(=O)C(=O)N([C@@H](Cc3ccccc3)CN3CCC[C@H]3CN3C(=O)C(=O)NC[C@@H]3Cc3ccccc3)C[C@@H]2Cc2ccc(O)cc2)cc1` gave CHO-K1 Ca ag 0, M1 PAM parental -3 and CHO-K1 Ca antag 2.
For N#C/C(=C/c1ccc(N2CCOCC2)o1)c1nc2ccccc2[nH]1 the results were CHO-K1 Ca ag 19*, M1 antag 31, M1 PAM parental -10, CHO-K1 Ca antag 15, CHRM1 agonist 25* and CHRM1 PAM -17.
Screening Cc1cc(NCc2ccccc2)n2ncc(-c3ccccc3)c2n1 returned CHO-K1 Ca ag 5, M1 antag 39*, M1 PAM parental 14, CHO-K1 Ca antag -18, CHRM1 agonist -8 and CHRM1 PAM -22.
`S=C(NCc1ccco1)N1CCN(C(c2ccccc2)c2ccccc2)CC1` gave CHO-K1 Ca ag 0, M1 antag 18*, M1 PAM parental 6, CHO-K1 Ca antag 3, CHRM1 agonist -8 and CHRM1 PAM -18.
Cc1cc(C)nc(/N=C(\N)N2CCCCCC2)n1 was read as CHO-K1 Ca ag 0, M1 antag 30*, M1 PAM parental 10, CHO-K1 Ca antag -2, CHRM1 agonist -12 and CHRM1 PAM -24.
CC1CCN(C(=O)C2CCN(c3nnc(-n4cccc4)s3)CC2)CC1 was read as CHO-K1 Ca ag 1, M1 antag 9, M1 PAM parental 6, CHO-K1 Ca antag 57*, CHRM1 agonist -5 and CHRM1 PAM -10.
Screening COc1ccc(C2CC(=O)c3cnc(NC(=O)c4ccccc4)nc3C2)c(OC)c1 (stereo not drawn) returned CHO-K1 Ca ag 0, M1 antag 1, M1 PAM parental -4, CHO-K1 Ca antag 24*, CHRM1 agonist -1 and CHRM1 PAM 4.
O=C(N/N=C/c1cc([N+](=O)[O-])c(N2CCOCC2)cc1N1CCOCC1)c1cccnc1 was read as CHO-K1 Ca ag 21*, M1 antag 8, M1 PAM parental 17, CHO-K1 Ca antag 1, CHRM1 agonist -6 and CHRM1 PAM -1.
`COc1cc(/C=N/NS(=O)(=O)c2ccc(Br)cc2)ccc1O` gave CHO-K1 Ca ag 1, M1 antag -8, M1 PAM parental 7, CHO-K1 Ca antag -5, CHRM1 agonist 1 and CHRM1 PAM 4.
`CC(Cc1ccccc1)NC(=O)CSc1nc2nc3c(cc2c(=O)n1-c1ccccc1)COC(C)(C)C3` (stereo not drawn) gave CHO-K1 Ca ag 0, M1 antag -5, M1 PAM parental 0, CHO-K1 Ca antag 10, CHRM1 agonist 16* and CHRM1 PAM 8.
For O=C(NNC(=S)NC(=O)c1ccccc1)c1cccc([N+](=O)[O-])c1 the results were CHO-K1 Ca ag 12, M1 antag 2, M1 PAM parental 4, CHO-K1 Ca antag -13, CHRM1 agonist 17* and CHRM1 PAM -2.
`CC1=C(C)CS(=O)N(S(=O)(=O)c2ccccc2)C1` (stereo not drawn) gave CHO-K1 Ca ag 3, M1 antag 5, M1 PAM parental 6, CHO-K1 Ca antag -2, CHRM1 agonist 15 and CHRM1 PAM -3.
Screening COCC(=O)N1CCC(Oc2ccc(C(=O)N3C[C@@H]4CCC[C@H]3C4)cc2)CC1 returned CHO-K1 Ca ag 0, M1 antag 5, M1 PAM parental -13, CHO-K1 Ca antag 24*, CHRM1 agonist 0 and CHRM1 PAM -5.
`CC1(C(=O)NS(=O)(=O)c2ccc(Cl)cc2)CCN1C(=O)c1ccccc1` (stereo not drawn) gave CHO-K1 Ca ag 0, M1 antag -6, M1 PAM parental 0, CHO-K1 Ca antag -3, CHRM1 agonist -2 and CHRM1 PAM 11.
CCCOc1ccc(C(=O)NNC(=S)NC(=O)c2ccco2)cc1 was read as CHO-K1 Ca ag 60*, M1 antag 17, M1 PAM parental -28, CHO-K1 Ca antag 21, CHRM1 agonist 67* and CHRM1 PAM -18.
`O=c1oc2ccccc2c(Nc2ccc(Cl)cc2)c1[N+](=O)[O-]` gave CHO-K1 Ca ag 12, M1 antag -1, M1 PAM parental 4, CHO-K1 Ca antag -4, CHRM1 agonist 1 and CHRM1 PAM -5.
For COc1cc(-c2cc3nc(NCCOc4ccccc4)ccn3n2)cc(OC)c1OC the results were CHO-K1 Ca ag 5, M1 antag 10, M1 PAM parental 18, CHO-K1 Ca antag -14, CHRM1 agonist -3 and CHRM1 PAM -10.
Screening CCN(CC)CCCNc1nc(N)c([N+](=O)[O-])c(N2CCCCCC2)n1 returned CHO-K1 Ca ag 1, M1 antag 65*, M1 PAM parental -16, CHO-K1 Ca antag 1, CHRM1 agonist -11 and CHRM1 PAM -35.
For C=CCn1c(SCCOc2ccc(OC)cc2)nnc1C(CO)NC(=O)c1ccc(OC)cc1 (stereo not drawn) the results were CHO-K1 Ca ag 1, M1 antag 17, M1 PAM parental -14, CHO-K1 Ca antag 25*, CHRM1 agonist -3 and CHRM1 PAM -7.
`COc1ccc(Cc2nnc3sc(SCC(=O)Nc4ccccc4)nn3c2=O)cc1OC` gave CHO-K1 Ca ag 0, M1 antag 5, M1 PAM parental -11, CHO-K1 Ca antag 1, CHRM1 agonist -7 and CHRM1 PAM -2.
CC(=O)N1CCN(Cc2nc3cc(NC(=O)c4ccccc4)ccc3n2C)CC1 was read as CHO-K1 Ca ag 1, M1 antag -5, M1 PAM parental -3, CHO-K1 Ca antag 9, CHRM1 agonist -1 and CHRM1 PAM -5.

Compound activity: PubChem BioAssay, The Scripps Research Institute Molecular Screening Center
